From the supplement of paper PMC6555819

Assays:
Assay in all cases: PBM binding z-score (relative to random genomic background probes); higher = stronger binding; sequences stand for … in GC…GCGATTGACAGCGTAGAATGAAGG
[1] = system: PPARg:RXRa DBDmut IVT, anti-RXR (DBD mutation: RXRa K156A/R161A, NR concentration 270 nM, RXRa partner concentration 90 nM)
Summary of the method: (§1)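 Ligand-free nuclear receptor dimers were bound for 1 h to custom Agilent 4×180K protein-binding microarrays. Detection used antibodies against each partner (one per run). Binding z-scores rest on regression-normalized fluorescence, with random background probes as the reference.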

[2] = system: PPARg:RXRa IVT, anti-PPARg (NR concentration 270 nM, RXRa partner concentration 90 nM)
Summary of the method: as §1

[3] = system: PPARg DBDmut:RXRa IVT, anti-PPARg (DBD mutation: PPARg1 K132A/R137A, NR concentration 270 nM, RXRa partner concentration 90 nM)
Summary of the method: as §1

[4] = system: PPARg DBDmut IVT, anti-PPARg (DBD mutation: PPARg1 K132A/R137A, NR concentration 270 nM)
Summary of the method: as §1

[5] = system: PPARg homodimer (NR concentration 180 nM)
Summary of the method: as §1

[6] = system: PXR:RXRa (NR concentration 270 nM, RXRa partner concentration 90 nM)
Summary of the method: as §1

[7] = system: PXR homodimer (NR concentration 270 nM)
Summary of the method: as §1

[8] = system: RARa:RXR (NR concentration 270 nM, RXRa partner concentration 90 nM)
Summary of the method: as §1

[9] = system: RARa homodimer (NR concentration 270 nM)
Summary of the method: as §1

[10] = system: RARb:RXRa (NR concentration 270 nM, RXRa partner concentration 90 nM)
Summary of the method: as §1

[11] = system: RARb homodimer (NR concentration 270 nM)
Summary of the method: as §1

[12] = system: RARg:RXRa (NR concentration 270 nM, RXRa partner concentration 90 nM)
Summary of the method: as §1

[13] = system: RARg homodimer (NR concentration 270 nM)
Summary of the method: as §1

[14] = system: RXRa DBDmut IVT, anti-RXR (DBD mutation: RXRa K156A/R161A, NR concentration 90 nM)
Summary of the method: as §1

[15] = system: RXRa homodimer (NR concentration 180 nM)
Summary of the method: as §1

[16] = system: THRa:RXRa (NR concentration 90 nM, RXRa partner concentration 90 nM)
Summary of the method: as §1

[17] = system: THRa homodimer (NR concentration 90 nM)
Summary of the method: as §1

[18] = system: VDR homodimer (NR concentration 270 nM)
Summary of the method: as §1

| Sequence | PBM binding z-score [1] | PBM binding z-score [2] | PBM binding z-score [3] | PBM binding z-score [4] | PBM binding z-score [5] | PBM binding z-score [6] | PBM binding z-score [7] | PBM binding z-score [8] | PBM binding z-score [9] | PBM binding z-score [10] | PBM binding z-score [11] | PBM binding z-score [12] | PBM binding z-score [13] | PBM binding z-score [14] | PBM binding z-score [15] | PBM binding z-score [16] | PBM binding z-score [17] | PBM binding z-score [18] |
| --- | --- | --- | --- | --- | --- | --- | --- | --- | --- | --- | --- | --- | --- | --- | --- | --- | --- | --- |
| TCTGCTAGGTCAGTTGGTCAGCTAGCGAGCTGCC | 2.78 | 3.15 | -0.34 | -0.0427 | -0.0101 | 0.114 | -0.917 | 0.452 | -1.22 | 3.38 | 2.51 | 2.7 | 3.71 | 0.477 | 0.644 | 1.18 | -0.284 | -0.49 |
| CCTTACGGGTCAAGGTTATAGCACGGGTGGTACG | 1.93 | 3.57 | 0.0487 | -0.257 | 1.58 | 3.2 | 0.367 | 4.01 | 0.705 | 4.13 | 3.41 | 5 | 5.02 | 0.875 | 5.55 | 3.02 | 0.771 | 1.46 |
| ACAGACAGGTGAGTGAAGGTGACTCAGCTGGACG | 0.718 | 1.24 | 0.42 | -0.00311 | -0.248 | -0.0313 | -0.405 | 0.49 | 0.0445 | 0.935 | 0.821 | 0.36 | 0.791 | -0.543 | 0.523 | 2 | -0.223 | -0.311 |
| CCGACTGGGGCATTAGGTTACCATAAGCCAGCCC | 4.18 | 4.74 | 1.31 | -0.339 | 0.243 | -0.496 | -0.542 | 0.173 | -0.742 | 0.848 | 0.851 | 0.715 | 0.58 | -0.386 | 0.21 | 0.535 | 0.0828 | -0.601 |
| TTACCAAGGGGAAAGGTCGTTGATGCACGCCTTG | 0.296 | 2.61 | 0.358 | 0.0839 | 1.27 | 2.44 | 0.149 | 2.73 | -0.553 | 1.77 | 1.72 | 1.92 | 0.864 | 0.0883 | 2.86 | 1.4 | -0.14 | 1.52 |
| CGTCAAAGCTCAAGGTAACGTAACAGAAAGCAGC | 0.0198 | -0.221 | -1.47 | -0.249 | -0.421 | -0.257 | -0.303 | 0.0827 | -0.0827 | -0.0501 | -0.207 | 0.00785 | 0.083 | -0.317 | 0.0693 | 1.29 | 0.693 | -0.4 |
| CCTACTGGGCCAAAAAGCTCATTGATGCCGATAA | 3.38 | 2.11 | -0.849 | -0.936 | -0.703 | -0.847 | -0.417 | -1.01 | -0.487 | -0.356 | -0.842 | -0.596 | -0.419 | -0.369 | -0.638 | -0.815 | -0.619 | -0.487 |
| CCGCGGAGGACAGAAGGTCAGAGCTGTCCGCTTT | -0.00504 | 0.1 | -1.81 | -2.04 | 0.973 | 1.42 | -0.53 | 2.3 | -0.744 | 3.25 | 3.51 | 3.69 | 3.56 | 0.479 | 2.27 | 2.17 | -0.127 | 0.1 |
| ATACCAAGGTGATCGTGAGGTCGTTAATACTAAC | 0.582 | 1.08 | 0.575 | 0.441 | 1.01 | 3.26 | 1.7 | 2.15 | 0.0918 | 1.44 | 1.68 | 1.93 | 0.856 | 0.881 | 1.32 | 3.3 | 2.44 | 3.04 |
| AGAATGAGGTTTCCAAAGATCAGGGAAACGCTTG | 0.298 | -0.0805 | 0.256 | 0.153 | -0.417 | -0.387 | -0.601 | -0.144 | -0.745 | -0.151 | -0.579 | -0.0652 | -0.103 | -0.247 | 0.124 | -0.118 | -0.311 | -0.385 |
| CTCGAAAGTTCGTGCTCAGGTGAGTATACCAAAC | -0.18 | 0.443 | -0.211 | 0.0374 | 0.564 | 1.4 | 0.241 | 1.64 | -0.0689 | 2.06 | 1.55 | 2.29 | 1.52 | 2.83 | 1.01 | 2.86 | 0.851 | 1.88 |
| TAGCCTAGGTCATGGGCCAGTACACCACGCGAAC | 1.78 | 3.17 | 1.24 | -0.494 | 1.72 | 1.62 | -0.215 | 2.77 | 0.343 | 3.92 | 2.88 | 4.3 | 4.65 | 0.275 | 3.7 | 2.99 | 1.48 | 0.985 |
| CCGACTGGGGCAGAAAGGTTACCATCCCATCCGG | 1.51 | 1.69 | -0.348 | -1.37 | 0.985 | 0.837 | -0.375 | 1.61 | -0.144 | 1.89 | 2.3 | 1.44 | 1.19 | -1.13 | 1.48 | 0.817 | -0.666 | -0.162 |
| TCGAGTAGGTTAGGGGCAGTCAGAATGGCGTCGA | 2 | 1.49 | -0.663 | -0.988 | 0.763 | 0.184 | 0.227 | 0.265 | -0.345 | 1.08 | 1.27 | 0.245 | 0.258 | 0.0348 | 0.203 | 0.742 | 0.229 | 0.0516 |
| TCATATAGGTAAATGATAGGTGAAAGTCCGATCT | 3.92 | 2.51 | 1.28 | 1.62 | 1.19 | 0.828 | 0.487 | 1.49 | 1.16 | 0.612 | 0.731 | 0.906 | 0.775 | 1.92 | 1.15 | 0.682 | 0.132 | 0.346 |
